Key:
Conditions in all cases: concentration: 1 μM, replicates: in singlicate; n = 1
NEK11 = test system: NEK11
NEK1 = test system: NEK1
NEK2 = test system: NEK2
NEK3 = test system: NEK3
NEK4 = test system: NEK4
NEK5 = test system: NEK5
NEK6 = test system: NEK6
NEK7 = test system: NEK7
NEK9 = test system: NEK9
NIK = test system: T1, NIK
T1 construct: gene MAP3K14
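Also: KINOMEscan kinase panel screen.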

SMILES | %Inh (NEK11) [%] | %Inh (NEK1) [%] | %Inh (NEK2) [%] | %Inh (NEK3) [%] | %Inh (NEK4) [%] | %Inh (NEK5) [%] | %Inh (NEK6) [%] | %Inh (NEK7) [%] | %Inh (NEK9) [%] | %Inh (NIK) [%]
Cn1cc(-c2[nH]c3cc(NC(=O)[C@H](N)C4CCCCC4)cc4c3c2C=NNC4=O)cn1 | 89 | 70 | 21 | 32 | 0 | 54 | 2 | 0 | 11 | 3
CC(C)(C)c1ccc2nccc(Nc3cccc(O)c3)c2c1 [GW856795] | 22 | 0 | 11 | 13 | 0 | 0 | 0 | 0 | 0 | 9
C[C@@H]1CC[C@@H](C(=O)Nc2ccccc2)CN1c1cc(-c2ccc3c(N)n[nH]c3c2)nc(N)n1 [GSK2286062] | 0 | 1 | 0 | 4 | 0 | 7 | 0 | 0 | 8 | 0
COc1cccc(C2=C(Nc3ccc(Cl)c(C(=O)O)c3)C(=O)NC2=O)c1 [SB-390769] | 27 | 0 | 0 | 7 | 38 | 3 | 0 | 0 | 0 | 21
CNC(=O)c1ccccc1Nc1nc(Nc2ccc(N3CCOCC3)cc2)ncc1Cl.Cl [GSK1576028] | 85 | 86 | 89 | 93.3 | 65 | 100 | 98.6 | 98 | 97.7 | 36
Nc1n[nH]c2cnc(-c3ccccc3)cc12 [SB-642124] | 3 | 0 | 0 | 79 | 12 | 96.5 | 0 | 0 | 0 | 10
Cl.NC(=O)c1cccc(Nc2nccc(Nc3ccc(Oc4c(Cl)cccc4Cl)c(Cl)c3)n2)c1 [GW659009] | 0 | 0 | 1 | 87 | 3 | 26 | 86 | 5 | 6 | 14
Cn1cc(-c2ccc3c(c2)CCN3C(=O)Cc2cccc(F)c2)c2c(N)ncnc21 [GSK2603358] | 8 | 31 | 73 | 11 | 22 | 28 | 0 | 0 | 0 | 23
Cc1ccc(C)c(NC(=O)NC2CCN(c3ccnc(Nc4ccc(F)cc4)n3)C2)c1 (centres unmarked) [GSK1379720] | 15 | 0 | 0 | 8 | 27 | 4 | 0 | 0 | 0 | 22
COC(=O)Nc1nc2ccc(Oc3ccc(NC(=O)Nc4cc(C(F)(F)F)ccc4F)cc3)cc2n1C.Cl [GW692089] | 25 | 0 | 0 | 0 | 0 | 0 | 0 | 0 | 0 | 27
COc1cccc(NC(=O)NC2CCN(c3ccnc(Nc4cc(OC)c(OC)c(OC)c4)n3)C2)c1 (centres unmarked) [GSK1379763] | 0 | 65 | 21 | 33 | 5 | 100 | 16 | 52 | 40 | 6
Cl.Cl.NCC(NC(=O)c1cc(-c2ccccc2)c(-c2ccnc3[nH]ccc23)s1)c1ccccc1 (centres unmarked) [GSK1321561] | 6 | 0 | 8 | 0 | 0 | 6 | 0 | 0 | 13 | 17
O=C(Nc1ccccc1F)NC1CCN(c2ccnc(Nc3ccc(F)cc3)n2)CC1 [GSK1379800] | 7 | 0 | 0 | 13 | 0 | 33 | 0 | 0 | 0 | 9
FC(F)(F)c1ccc(/C=C/c2cncnc2Nc2ccc3[nH]c(Cc4ccccc4)nc3c2)cc1 [GW709199] | 9 | 0 | 0 | 30 | 0 | 23 | 13 | 0 | 2 | 0
COc1ccc(CNC(=O)NC2CCN(c3ccnc(Nc4ccc(F)cc4)n3)CC2)cc1 [GSK1379788] | 2 | 0 | 0 | 12 | 0 | 13 | 0 | 0 | 0 | 12
O=C(Nc1cccc(-c2nn3ncccc3c2-c2ccnc(Nc3ccccc3)n2)c1)c1c(F)cccc1F [GSK198271] | 0 | 3 | 21 | 11 | 4 | 0 | 0 | 0 | 8 | 0

SMILES | %Inh (NEK11) [%] | %Inh (NEK1) [%] | %Inh (NEK2) [%] | %Inh (NEK3) [%] | %Inh (NEK4) [%] | %Inh (NEK5) [%] | %Inh (NEK6) [%] | %Inh (NEK7) [%] | %Inh (NEK9) [%] | %Inh (NIK) [%]
COC(=O)Nc1nc2cc(Oc3ccc(NC(=O)Nc4cc(C(F)(F)F)ccc4F)cn3)ccc2[nH]1.Cl.Cl [GW681170] | 34 | 0 | 0 | 0 | 0 | 0 | 0 | 0 | 35 | 26
CN(C)S(=O)(=O)c1cc(-c2ccc3nccc(-c4cccc(S(N)(=O)=O)c4)c3c2)cnc1N [GSK1669921] | 0 | 0 | 34 | 0 | 10 | 0 | 0 | 31 | 32 | 3
O=c1[nH]cc(-c2ccc(N3CCOCC3)cc2)c2sc(-c3cn[nH]c3)cc12 [GSK2276055] | 0 | 19 | 19 | 16 | 0 | 0 | 0 | 39 | 53 | 17
Cc1cccc(NC(=O)Nc2ccc(Oc3ncnc4ccn(C)c34)cc2)c1 | 0 | 0 | 0 | 19 | 0 | 0 | 16 | 0 | 1 | 5
O=C(Nc1cccc(-c2nn3ccccc3c2-c2ccnc(Nc3cccc(C(F)(F)F)c3)n2)c1)c1c(F)cccc1F [GSK292658] | 0 | 0 | 8 | 0 | 0 | 0 | 0 | 4 | 16 | 0
COc1cc(Nc2nccc(N3CCC(NC(=O)c4cc5ccccc5s4)C3)n2)cc(OC)c1OC (centres unmarked) [GSK1379760] | 0 | 35 | 26 | 11 | 13 | 99.5 | 27 | 37 | 31 | 4
CC(=O)N1CCN(c2ccc(Nc3nccc(-c4sc(C(C)C)nc4-c4cccc(NS(=O)(=O)c5cccc(Cl)c5)c4)n3)cn2)CC1 [GSK1660437] | 90 | 0 | 42 | 0 | 6 | 2 | 32 | 73 | 85 | 17
CSc1cccc2c(-c3ccncn3)c(-c3ccc(F)cc3)nn12 [GW514786] | 0 | 0 | 0 | 0 | 15 | 7 | 0 | 0 | 1 | 14
NCCCC(NC(=O)c1cc(Br)c(-c2ccnc3[nH]ccc23)s1)c1ccccc1.O=C(O)C(F)(F)F.O=C(O)C(F)(F)F (centres unmarked) [GSK1287544] | 0 | 74 | 9 | 0 | 9 | 88 | 16 | 0 | 17 | 16
C[C@@H](Oc1cc(-n2cnc3cc(-c4ccnc(NCCS(C)(=O)=O)c4)ccc32)sc1C(N)=O)c1ccccc1Cl [GSK907232] | 0 | 72 | 98.8 | 3 | 0 | 89 | 4 | 12 | 74 | 0
Cc1ccc(F)c(C(=O)Nc2cccc(-c3nn4ccccc4c3-c3ccnc(Nc4cccc(F)c4)n3)c2)c1F [GSK361061] | 0 | 0 | 0 | 8 | 18 | 12 | 9 | 14 | 16 | 5
Cl.c1ccc(-c2ccc3c(Nc4ccc5[nH]ccc5c4)ccnc3c2)nc1 [GW440138] | 0 | 0 | 0 | 9 | 0 | 0 | 0 | 0 | 0 | 24
CC(C)c1nc(-c2cccc(NS(=O)(=O)c3c(F)cccc3F)c2F)c(-c2ccnc(Nc3ccc(N4CCOCC4)nc3)n2)s1 [GSK2008607] | 98.6 | 82 | 99.1 | 1 | 51 | 26 | 99.1 | 92.9 | 93.6 | 0
CN1CCN(CCCNc2nccc(-c3c(-c4ccc(F)cc4)nn4cc(C(F)(F)F)ccc34)n2)CC1 [GW621581] | 14 | 0 | 14 | 0 | 0 | 0 | 0 | 11 | 0 | 18
Nc1ncc(-c2cccnc2)c2scc(-c3ccc4c(c3)CCN4C(=O)Cc3ccccc3)c12 [GSK683281] | 44 | 0 | 70 | 1 | 17 | 22 | 8 | 19 | 28 | 4
CCc1ccc(-c2ccc3c(c2)-c2c(cnn2C)S(=O)(=O)N3C)cc1 | 0 | 0 | 5 | 0 | 0 | 0 | 0 | 0 | 0 | 0

— article PMC5540273 (PLoS ONE, 2017)
